From PubChem BioAssay (NCATS) come the findings set out here.

Assay [1] in a line: AP1 Signaling Pathway (AID 357; active = well fitted curve in either direction with a large enough effect, not every such curve was filed as active;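 also: ME-180 reporter cells stimulated with EGF at its EC50 level; % is scaled to controls: 0 for no effect and ±100 for the full control effect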). The essentials:
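First, ME-180 AP-1-bla cells were cultured overnight at 37 °C in low-serum Opti-MEM. Next, titrated compounds with EC50 EGF were incubated 5 hours. Finally, CCF4 was added for 2.5 hours and the 460/530 nm ratio recorded.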

Assay [2] is described as follows: NFAT Signaling Pathway (AID 444; active = well fitted curve in either direction with a large enough effect, not every such curve was filed as active;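 also: carbachol stimulus at about its EC50 of 1 µM final; % is scaled to controls: 0 for no effect and ±100 for the full control effect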). As to conditions: Jurkat NFAT-bla M1, carbachol, beta-lactamase ratio, 5 h; at 17.2 µM (top of the series) unless noted. A digest of the protocol:
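Jurkat cells with NFAT-driven β-lactamase reporter and co-expressed M1 receptor, stimulated with carbachol (final 1 uM, ~EC50), compound titration, 5 h at 37 °C. CCF4 loaded 1 h at RT; 460/530 nm ratio gave %activity and AC50.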

Assay [3] is described as follows: Stat Signaling Pathway (AID 446; active = well fitted curve in either direction with a large enough effect, not every such curve was filed as active;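 also: ME-180 cervical cancer cells given 40 pM IL-6 alongside compound; SIE-controlled beta-lactamase reporter measured as 460/530 nm FRET emission ratio; % is scaled to controls: 0 for no effect and ±100 for the full control effect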). A digest of the protocol: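 Overnight-plated ME-180 cells bearing a STAT Inducible Element beta-lactamase reporter; 5 h co-exposure to compound and 40 pM IL-6; values normalized to 300 pM IL-6 and 125 nM JAK inhibitor controls.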
The target in assay [4] is Glucocorticoid receptor (Homo sapiens) (UniProt P04150). The assay can be described thus: GR-GFP Redistribution (AID 450;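 active = compounds whose dose series gives a full or clear partial fitted curve of increased nuclear translocation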; also: potency is read from the fitted curve at half-maximal effect). The settings on record: U2OS GR-GFP nuclear translocation, laser cytometry, 2 h.
Chain of Glucocorticoid receptor (Homo sapiens) (P04150 whole entry, looked up, the tested form may be a part): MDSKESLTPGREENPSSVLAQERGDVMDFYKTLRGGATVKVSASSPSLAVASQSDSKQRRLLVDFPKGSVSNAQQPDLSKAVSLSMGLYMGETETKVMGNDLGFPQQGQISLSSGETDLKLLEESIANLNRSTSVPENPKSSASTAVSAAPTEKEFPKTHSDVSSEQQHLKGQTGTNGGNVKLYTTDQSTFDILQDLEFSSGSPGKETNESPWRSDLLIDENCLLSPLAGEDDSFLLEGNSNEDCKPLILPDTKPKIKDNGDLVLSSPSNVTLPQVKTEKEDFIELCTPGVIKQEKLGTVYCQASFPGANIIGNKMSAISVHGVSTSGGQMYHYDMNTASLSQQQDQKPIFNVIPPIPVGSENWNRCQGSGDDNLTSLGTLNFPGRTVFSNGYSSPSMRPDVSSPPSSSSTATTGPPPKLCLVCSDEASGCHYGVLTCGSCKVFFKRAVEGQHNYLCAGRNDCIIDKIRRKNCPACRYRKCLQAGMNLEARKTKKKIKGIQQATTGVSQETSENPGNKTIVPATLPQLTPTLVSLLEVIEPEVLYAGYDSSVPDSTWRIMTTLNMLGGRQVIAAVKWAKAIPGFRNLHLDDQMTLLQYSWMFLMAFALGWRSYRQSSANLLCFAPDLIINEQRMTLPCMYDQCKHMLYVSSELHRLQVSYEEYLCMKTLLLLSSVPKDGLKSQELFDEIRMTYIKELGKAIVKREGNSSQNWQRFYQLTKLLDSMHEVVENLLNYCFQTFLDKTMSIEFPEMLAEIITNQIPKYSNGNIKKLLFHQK
The target is the same in assay [5]. The assay can be described thus: GR-EFC Redistribution (AID 451; calls by dose curve; also: potency is read from the fitted curve at half-maximal effect). As to conditions: CHO-K1 GR-EFC translocation, beta-gal luminescence, 2 h. The essentials: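 CHO-K1 cells expressing nuclear EA and GR-ED fragments of b-gal; compounds titrated up to 46 uM final, 2 h at 37 C. GR nuclear translocation read as complemented b-gal luminescence after 1 h RT detection.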

The target of assay [6] is Mitogen-activated protein kinase 10 (Mus musculus) (UniProt Q61831). The experiment in a line: JNK3 AlphaScreen Assay (AID 530; active = well fitted curve in either direction with a large enough effect, not every such curve was filed as active;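 also: kinase came from lysate of stimulated human HepG2 cells; signal reports phosphorylation of biotinylated GST-cJun 1-79 at Ser73 with 10 µM ATP; % is scaled to controls: 0 for no effect and ±100 for the full control effect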). The essentials: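 HepG2 lysate (IL-1b/TNFa pre-activated) + biotin-GST-cJun 1-79 + anti-pSer73 cJun; cpd titration, 15 min RT; ATP 10 uM start; Tris pH 7.6, MgCl2, DTT, vanadate; beads in EDTA buffer; AlphaScreen.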
(Bead proximity is the source of the signal in Alpha formats.)

Assay [7] concerns the target 3',5'-cyclic-AMP phosphodiesterase 4B (Homo sapiens) (UniProt Q07343). The experiment in a line: qHTS Assay for Inhibitors of PDE-IV (AID 607; active = well fitted activation curve with a large enough effect in the main read-out, with a control signal flat, not every such curve was filed as active; also: % of control where 0% means no effect). The essentials:
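Live HEK293 cells with a modified cyclic nucleotide-gated (CNG) channel report intracellular cAMP via membrane-potential dye fluorescence (ex 535/em 590 nm). Endogenous PDE-IV was targeted. Compounds were tested at up to 22.9 uM final; RO 20-1724 100 uM served as control.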
(In general: qHTS replaces the single test concentration by a dilution series.)

The nature of assay [8]: qHTS Assay for Lipid Storage Modulators (AID 1519; calls by dose curve). The settings on record: Drosophila S3 cells, BODIPY lipid droplet/cell ratio, laser cytometry, cells loaded with oleic acid; for activity change, negative = inhibition: at 25.7 µM (top of the series). The essentials: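 Cells seeded at 5,000 per well were treated with compounds over a concentration series and loaded with oleic acid (400 uM, as added). Lipid droplet fluorescence (488 nm excitation, 500-530 nm channel) was read by laser-scanning cytometry and normalized to 20 uM Triacsin C.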

Assay [9] has as its target ATP-dependent 6-phosphofructokinase (Trypanosoma brucei brucei) (UniProt O15648). The assay can be described thus: qHTS Assay to Find Inhibitors of T. brucei phosphofructokinase: hit validation (AID 492961). A digest of the protocol: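 Compounds titrated; %activity normalized to 0x and 1x enzyme controls, curve-fitted. Readout: ADP-Glo luminescence after 45 min room-temperature reaction of 1.25 nM PFK, 0.1 mM ATP, 0.5 mM F6P, pH 8.0.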

The target of assay [10] is Ubiquitin carboxyl-terminal hydrolase 1 (Homo sapiens) (UniProt O94782). The assay can be described thus: Inhibitors of USP1/UAF1: Pilot qHTS (AID 504865).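 Also: rhodamine fluorescence freed from ubiquitin-rhodamine substrate followed over time; top concentration of the series differs between compounds; % is scaled to controls: 0 for no effect and ±100 for the full control effect; nearly all actives have a fitted effect of over 35% in size.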 A digest of the protocol:
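1nM USP1/UAF1 + cpd, 15 min RT; start w/ Ub-Rho 150nM final; kinetic FL 480/540 nm, 6 reads q60 s. Buffer 50mM HEPES pH 7.8, 0.5mM EDTA, 1mM TCEP, 0.01% Tween-20, 0.1 mg/ml BSA.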

For assay [11], the target named is Luciferin 4-monooxygenase (Photinus pyralis) (UniProt P08659). The assay can be described thus: Biochemical firefly luciferase enzyme assay for NPC (AID 624030).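 Also: purified P. pyralis luciferase at 10 nM with luciferin and ATP substrate; 0% = DMSO and -100% = full luciferase inhibition by PTC124 control; nearly all actives have a fitted effect of over 70% in size.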 A digest of the protocol:
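Purified P. pyralis luciferase at 10 nM in 50 mM Tris Acetate (final), luminescence read within 5 minutes of enzyme addition to compounds. Activity normalised to PTC124 versus DMSO; concentration-response curves classed by r2, magnitude and activity.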

The nature of assay [12]: qHTS profiling for inhibitors of Plasmodium falciparum proliferation (AID 504749).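 Also: 0% = DMSO vehicle and full inhibition = artemisinin control; nearly all actives have a fitted effect of over 60% in size.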 The settings on record: P. falciparum in erythrocytes, SYBR Green DNA, 72 h. A digest of the protocol: (§1)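 SYBR Green fluorescence (ex 485 nm, em 535 nm) reports parasite DNA after 72 h compound exposure of infected red cells at 0.3% parasitemia, 2.5% hematocrit; signal normalized to 0.29 uM artemisinin and vehicle wells.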

The subject of the next assay is C2A. The assay is described as above. The settings on record: P. falciparum in erythrocytes, SYBR Green DNA, 72 h; series mostly up to 12.8 µM. A digest of the protocol:
as §1

Another assay relates to CP217. Described as above. The settings on record: P. falciparum in erythrocytes, SYBR Green DNA, 72 h; series mostly up to 12.8 µM. A digest of the protocol: as §1
The test system of another assay is CP238. The assay is described as above. The settings on record: P. falciparum in erythrocytes, SYBR Green DNA, 72 h; series mostly up to 12.8 µM. The essentials: as §1
A further assay relates to CP250. The assay is described as above. The settings on record: P. falciparum in erythrocytes, SYBR Green DNA, 72 h; series mostly up to 12.8 µM. A digest of the protocol:
as §1

The next assay has as its system CP252. The description is as above. As to conditions: P. falciparum in erythrocytes, SYBR Green DNA, 72 h; series mostly up to 12.8 µM. The essentials: as §1
The next assay concerns FAB9. The assay is described as above. The settings on record: P. falciparum in erythrocytes, SYBR Green DNA, 72 h; series mostly up to 12.8 µM. A digest of the protocol: as §1
The subject of another assay is HB3. The assay is described as above. The settings on record: P. falciparum in erythrocytes, SYBR Green DNA, 72 h; series mostly up to 12.8 µM. A digest of the protocol: as §1
For another assay, the system named is SC27B. The assay is described as above. The settings on record: P. falciparum in erythrocytes, SYBR Green DNA, 72 h; series mostly up to 12.8 µM. The essentials:
as §1

Setting [13] is: measured here: cell count channel max response.
Setting [14] is: measured here: lipid channel max response.
[15] abbreviates: at 12.8 µM (top of the series), parasite line A.
Setting [16] is: at 12.8 µM (top of the series), parasite line B.

Values joined by “and” are separate entries in the source; they are usually repeats but may differ in a detail not shown here. Equal entries are not always repeated. Inconclusive results are not listed. Active and inactive are the calls of the source. Unless noted, calls follow the shape of the dose curve; as a rule, active = well fitted curve in the direction sought with a large enough effect; inconclusive = small, poorly fitted or top-dose-only effect, or another doubt; inactive = no such curve, though single readings can be large; an effect the other way counts as inactive or inconclusive. Bounds are passed on as bounds.

Chain of 3',5'-cyclic-AMP phosphodiesterase 4B (Homo sapiens) (Q07343 whole entry, looked up): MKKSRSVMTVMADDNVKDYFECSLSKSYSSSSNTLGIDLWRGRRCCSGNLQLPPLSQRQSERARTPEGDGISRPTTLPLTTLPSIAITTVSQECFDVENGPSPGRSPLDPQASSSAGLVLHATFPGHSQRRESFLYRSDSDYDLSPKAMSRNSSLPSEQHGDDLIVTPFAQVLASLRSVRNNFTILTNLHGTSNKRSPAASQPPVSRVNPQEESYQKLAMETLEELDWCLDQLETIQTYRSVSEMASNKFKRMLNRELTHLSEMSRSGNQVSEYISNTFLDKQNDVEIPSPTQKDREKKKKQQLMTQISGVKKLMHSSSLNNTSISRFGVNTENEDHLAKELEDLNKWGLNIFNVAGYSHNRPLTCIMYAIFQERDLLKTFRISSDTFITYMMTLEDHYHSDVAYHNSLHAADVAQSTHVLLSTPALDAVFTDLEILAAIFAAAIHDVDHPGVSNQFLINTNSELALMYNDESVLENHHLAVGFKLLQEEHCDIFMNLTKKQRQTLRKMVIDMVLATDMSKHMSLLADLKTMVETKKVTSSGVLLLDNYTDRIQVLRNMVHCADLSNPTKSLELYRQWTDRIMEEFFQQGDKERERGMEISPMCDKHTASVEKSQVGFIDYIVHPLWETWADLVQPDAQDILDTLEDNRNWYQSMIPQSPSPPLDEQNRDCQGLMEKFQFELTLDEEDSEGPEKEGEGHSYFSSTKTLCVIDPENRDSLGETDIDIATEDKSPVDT
Chain of Luciferin 4-monooxygenase (Photinus pyralis) (P08659 whole entry, looked up): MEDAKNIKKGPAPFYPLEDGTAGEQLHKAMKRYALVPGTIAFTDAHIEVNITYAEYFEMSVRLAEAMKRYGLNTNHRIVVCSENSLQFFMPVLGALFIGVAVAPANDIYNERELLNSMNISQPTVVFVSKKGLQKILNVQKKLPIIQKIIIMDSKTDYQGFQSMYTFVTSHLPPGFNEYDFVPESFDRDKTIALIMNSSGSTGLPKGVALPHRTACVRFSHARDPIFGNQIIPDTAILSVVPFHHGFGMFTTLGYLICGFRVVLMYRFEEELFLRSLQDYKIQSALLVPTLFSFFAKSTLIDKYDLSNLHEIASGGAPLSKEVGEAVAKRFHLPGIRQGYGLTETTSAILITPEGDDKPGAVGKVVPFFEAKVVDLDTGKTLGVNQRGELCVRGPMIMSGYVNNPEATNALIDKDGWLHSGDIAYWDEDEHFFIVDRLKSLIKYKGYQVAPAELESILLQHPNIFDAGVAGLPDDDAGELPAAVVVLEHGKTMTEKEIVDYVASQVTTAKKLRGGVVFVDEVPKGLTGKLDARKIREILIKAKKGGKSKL
Chain of Ubiquitin carboxyl-terminal hydrolase 1 (Homo sapiens) (O94782 whole entry, looked up): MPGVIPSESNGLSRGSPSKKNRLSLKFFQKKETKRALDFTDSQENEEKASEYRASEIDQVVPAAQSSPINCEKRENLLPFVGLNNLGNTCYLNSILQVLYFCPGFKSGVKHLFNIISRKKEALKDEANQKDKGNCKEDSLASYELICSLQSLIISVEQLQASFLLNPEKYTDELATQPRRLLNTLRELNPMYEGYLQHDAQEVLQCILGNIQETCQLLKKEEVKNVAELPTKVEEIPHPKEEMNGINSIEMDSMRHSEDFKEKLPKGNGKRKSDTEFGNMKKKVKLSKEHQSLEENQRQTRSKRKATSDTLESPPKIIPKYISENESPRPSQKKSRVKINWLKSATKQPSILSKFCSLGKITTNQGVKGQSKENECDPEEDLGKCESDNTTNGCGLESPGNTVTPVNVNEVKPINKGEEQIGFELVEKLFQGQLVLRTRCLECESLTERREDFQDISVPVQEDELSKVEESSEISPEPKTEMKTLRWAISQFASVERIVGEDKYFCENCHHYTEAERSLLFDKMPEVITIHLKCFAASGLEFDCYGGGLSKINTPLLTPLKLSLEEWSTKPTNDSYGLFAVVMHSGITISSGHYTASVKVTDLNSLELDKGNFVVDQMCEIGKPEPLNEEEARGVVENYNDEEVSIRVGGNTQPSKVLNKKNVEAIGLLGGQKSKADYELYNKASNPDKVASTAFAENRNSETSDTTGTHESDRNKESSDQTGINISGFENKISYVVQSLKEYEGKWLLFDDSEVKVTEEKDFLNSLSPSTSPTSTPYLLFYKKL
Chain of ATP-dependent 6-phosphofructokinase (Trypanosoma brucei brucei) (O15648 whole entry, looked up): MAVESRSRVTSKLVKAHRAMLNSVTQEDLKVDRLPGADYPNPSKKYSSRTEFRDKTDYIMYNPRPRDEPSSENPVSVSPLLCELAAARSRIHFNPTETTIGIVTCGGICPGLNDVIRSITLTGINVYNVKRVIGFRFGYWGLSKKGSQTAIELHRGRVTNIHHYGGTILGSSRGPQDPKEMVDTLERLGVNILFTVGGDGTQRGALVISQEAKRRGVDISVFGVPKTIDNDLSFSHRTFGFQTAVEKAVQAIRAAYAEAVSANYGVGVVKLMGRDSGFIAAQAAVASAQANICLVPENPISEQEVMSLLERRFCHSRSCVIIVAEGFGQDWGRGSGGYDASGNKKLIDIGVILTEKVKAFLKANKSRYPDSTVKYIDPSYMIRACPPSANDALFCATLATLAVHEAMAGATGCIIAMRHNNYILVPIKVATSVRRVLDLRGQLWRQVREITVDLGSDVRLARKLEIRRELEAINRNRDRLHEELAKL

Turning to `Cc1onc(-c2ccccc2Cl)c1C(=O)N[C@H]1C(=O)N2[C@H]1SC(C)(C)[C@H]2C(=O)O`, the result in assay [1], in assay [3], in [7] and in assay [9] was inactive. The activity change, negative = inhibition in assay [2] was -2.89% (inactive); in [8] it was -0.309% (inactive). Also, the Potency in [4] and in [5] was > 20.6 µM (inactive) each time. In addition, the Potency result (in [6]; in [10]; in assay [11]; in the assay with C2A; in the assay on CP217; in the assay with CP238) was “inactive” in each case. For the same molecule, the Potency entry with CP250, in the assay with CP252, in the assay with FAB9, with HB3 and in the assay on SC27B was “inactive” each time. Moreover, the max response stood at 6.25% in [8] (setting [13]) and 7.41% in [8] (setting [14]). Besides, the activity, negative = inhibition in assay [12] (setting [15]) was 10.5% (inactive); in assay [12] (setting [16]) it was 7.79% (inactive).
Take `C[C@H]1CC[C@@H]2[C@@H](C)[C@H]3[C@H](C[C@H]4[C@@H]5CC=C6C[C@@H](O[C@]7(O[C@H]8O[C@@H](C)[C@@H](O)[C@@H](O)[C@@H]8O)C[C@@H](O[C@@H]8O[C@H](CO)[C@@H](O)[C@H](O)[C@@H]8O)[C@@H](O)[C@H](CO)O7)CC[C@]6(C)[C@H]5CC[C@@]34C)N2C1`: the molecule was called inactive in [1], in [3] and in assay [7]. For the same molecule, the Potency in assay [4] and in [5] was > 20.6 µM (inactive) throughout. The Potency entry in [6] and in assay [10] was “inactive” in each case. Further, the activity change, negative = inhibition in [8] is -0.703% (inactive). Also, the values for the max response in [8] (setting [13]) and in [8] (setting [14]) were -8.96% and -10.1%, respectively.
`COC(=O)Nc1nc2ccc(SC(C)C)cc2[nH]1`: the result in assay [1] and in assay [7] was inactive. In addition, in assay [5], the Potency was > 20.6 µM (inactive). The Potency result in assay [6] and in assay [10] was “inactive” each time. Moreover, the activity change, negative = inhibition in assay [8] is -1.67% (inactive). Further, the max response in assay [8] (setting [13]) was -2.31%; in assay [8] (setting [14]), -4.22%.
In the case of `Cc1ccc2c(c1)c1c3n2CCN[C@H]3CCC1`, the outcome in [1], in assay [3], in assay [7] and in [9] was inactive. Also, the activity change, negative = inhibition is -11.2% (inactive) in assay [2] and -2.69% (inactive) in assay [8]. Moreover, the Potency is > 20.6 µM (inactive) and > 46 µM (inactive) in assay [4]; > 20.6 µM (inactive) and > 46 µM (inactive) in assay [5]. The Potency entry (in assay [6]; in assay [10]; in assay [11]; in the assay with C2A; with CP217; in the assay with CP238) was “inactive” throughout. The Potency result in the assay with CP250, with CP252, in the assay on FAB9, in the assay with HB3 and in the assay with SC27B was “inactive” throughout. In addition, the max response in assay [8] (setting [13]) is -5.65%; in [8] (setting [14]), -6.69%. In addition, the activity, negative = inhibition was -1.32% (inactive) in assay [12] (at 28.7 µM (top of the series), parasite line A) and 1.18% (inactive) in assay [12] (at 28.7 µM (top of the series), parasite line B).
Turning to `C[C@@H]1[C@H]2CC[C@@H]3[C@@H]4CC=C5C[C@@H](N(C)C)CC[C@]5(C)[C@@H]4CC[C@@]32CN1C`, the outcome in [1], in assay [3] and in assay [7] was inactive. The Potency in [4] and in assay [5] was > 20.6 µM (inactive) throughout. For the same molecule, the Potency result in [6] was “inactive”. Further, the activity change, negative = inhibition in assay [8] is -1.08% (inactive). Moreover, the max response in [8] (setting [13]) was -4.62%; in assay [8] (setting [14]) it was -8.59%.
Consider `CCCCC[C@H](O)/C=C\[C@H]1[C@H](C/C=C\CCCC(=O)O)[C@@H](O)C[C@H]1O` (tested in a mixture with another compound), for which the outcome in [1], in assay [3], in assay [7] and in [9] was inactive. Also, the activity change, negative = inhibition is 11.1% (inactive) in [2] and -0.941% (inactive) in assay [8]. Further, the Potency in assay [4] and in assay [5] was > 20.6 µM (inactive) throughout. Moreover, the Potency result (in assay [6]; in assay [10]; in assay [11]; in the assay on C2A; with CP217; with CP238) was “inactive” throughout. Further, the Potency entry in the assay with CP250, in the assay with CP252, with FAB9, with HB3 and with SC27B was “inactive” each time. Besides, the max response turned out to be 14.3% in assay [8] (setting [13]) and 13.4% in assay [8] (setting [14]). For the same molecule, the activity, negative = inhibition in assay [12] (setting [15]) is -9.08% (inactive); in assay [12] (setting [16]), -0.0944% (inactive).
